An excerpt weighted towards active compounds, which were near 11% of everything screened.
ALDH1A1 inh: inhibitors of human aldehyde dehydrogenase 1A1. hit rate 7.3% among 220,000. Potency, µM (doses to about 75.3 µM), most hits filed as inhibitors. AID 1030. Purified ALDH1A1, NADH fluorescence, propionaldehyde substrate
PNC assembly inh: blocks assembly of the perinucleolar compartment; PC3M PTB-GFP, PNC prevalence imaging, 16 h; stronger effect = lower value; activity change (PNC), negative = inhibition, % at 10 µM; hit rate 3.1% among 140,000;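 active = readout at or below -70, meaning at least 70% loss of cells showing the perinucleolar compartment, a nuclear body marking cancer cells; inconclusive = readout between -30 and a set limit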
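Compounds are pinned in duplicate onto adhered PC3M cells stably expressing GFP-tagged PTB and incubated 16 h at 37 C. Cells are then fixed, nuclei stained with Hoechst, and PNC-positive cells counted.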
HPGD block: blocks human HPGD enzyme activity; P15428; purified HPGD, NADH fluorescence kinetic, PGE2 substrate; Potency, µM, usual class: inhibitors; hit rate 4.3% among 150,000; AID 894
Target sequence (P15428 whole entry, looked up): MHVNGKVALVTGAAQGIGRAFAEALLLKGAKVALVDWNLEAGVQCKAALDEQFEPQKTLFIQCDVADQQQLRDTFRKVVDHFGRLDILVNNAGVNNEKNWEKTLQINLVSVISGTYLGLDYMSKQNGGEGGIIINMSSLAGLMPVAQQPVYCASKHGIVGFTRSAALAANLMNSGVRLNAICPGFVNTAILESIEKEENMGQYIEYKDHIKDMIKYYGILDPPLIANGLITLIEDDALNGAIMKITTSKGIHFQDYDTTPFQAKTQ
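NADH formation kinetics: reaction with 30 uM PGE2 and 1 mM NAD+ (final), 20 nM enzyme, Tris-HCl pH 8 with Tween 20, after 15 min compound preincubation at room temperature. Fluorescence change, last versus first of five reads.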
Large screens that a line does not name were inactive; ! = not confirmed by another sample. Unless noted, calls come from the whole dose curve; as a rule, active = well fitted inhibition curve with a large enough effect (not every such curve was filed as active); inconclusive = small, poorly fitted or top-dose-only effect, or another doubt; inactive = no such curve, though single readings can be large or run the other way.

Cc1ccc(S(=O)(=O)NNC(=O)c2sccc2-n2cccc2)cc1	ALDH1A1 inh 10µM, PNC assembly inh inconclusive
COc1ccccc1CNC(=O)c1ccc(CNc2c(N3CCCC3)c(=O)c2=O)cc1	none
C#CCNC(=O)C1=C[C@@H](C)C[C@@H](OCc2ccc(CO)cc2)O1	none (no result: PNC assembly inh, HPGD block)
O=C1OCCC1Sc1nnc(-c2ccco2)o1 (configuration not stated)	PNC assembly inh -100.0
O=C(Nc1ccon1)c1csc2c1CCCC2	PNC assembly inh inconclusive, HPGD block inconclusive
N#CCc1ccc(Oc2ccc([N+](=O)[O-])cn2)cc1	none (no result: PNC assembly inh, HPGD block)
Cc1ccc(S(=O)(=O)N2CCc3nc(-c4ccccc4)c4c(c3C2)CO[C@@H](C)C4)cc1	none (no result: PNC assembly inh)
Cn1c(=O)c(C(=O)CCl)c(N)n(CC2CC2)c1=O	ALDH1A1 inh 20µM
COc1cc(S(=O)(=O)N2CCN(C(=O)c3ccccc3)CC2)c(OC)cc1Br	none (no result: PNC assembly inh, HPGD block)
Cn1cc(C(=O)NCc2cccs2)c(=O)c2cc(S(=O)(=O)N3CCCC3)ccc21	ALDH1A1 inh 4.5µM
Nc1ncnc(N2CCc3ccccc32)c1[N+](=O)[O-]	none (no result: PNC assembly inh, HPGD block)
CCCCCCS(=O)[C@H]1CS(=O)(=O)C[C@@H]1S(=O)CCCCCC (some centres not stated)	ALDH1A1 inh inconclusive, HPGD block 13µM
O=C(NCc1ccccc1)NC1CC2CCC(C1)N2Cc1ccco1 (configuration not stated)	none
Cc1cc2cc(CCNC(=O)C3c4ccccc4Oc4ccccc43)c(=O)[nH]c2cc1C	none
O=C(NCCN1C(=O)C2C3C=CC(C3)C2C1=O)NCc1ccccc1 (configuration not stated)	ALDH1A1 inh inconclusive
O=c1cc(-c2ccccc2)oc2cc(O)cc(O)c12	ALDH1A1 inh 8.91µM (no result: PNC assembly inh)
CCCCC#Cc1nc(NC)c2ncn([C@@H]3O[C@@H](CO)[C@H](O)[C@H]3O)c2n1	none (no result: PNC assembly inh)
COC(=O)c1ccc(CNC(=O)COC(=O)COc2ccc(OC)cc2)cc1	none (no result: PNC assembly inh, HPGD block)
O=C(NC(Cc1c[nH]c2ccccc12)C(=O)N/N=C/c1ccc(Cl)cc1)c1cccs1 (configuration not stated)	none (no result: PNC assembly inh, HPGD block)
CCN(CC(=O)Nc1c(F)cccc1F)C(=O)CCc1ccc(OC)cc1	ALDH1A1 inh 14.1µM (no result: PNC assembly inh, HPGD block)
Cc1c(C(=O)C(=O)NCc2ccco2)c2ccccc2n1C	none (no result: PNC assembly inh, HPGD block)
C=CCc1ccc(OCCCOc2ccc(C(=O)O)cc2)c(OC)c1	none (no result: PNC assembly inh, HPGD block)
CN(C)C(=O)c1nnsc1Sc1ccc(Cl)cc1	none (no result: PNC assembly inh, HPGD block)
O=C(c1cc2c(s1)CCCC2)n1cccn1	ALDH1A1 inh inconclusive, HPGD block 15.8µM
CCCC(=O)Nc1ccc(Nc2ccccc2)cc1	ALDH1A1 inh inconclusive, PNC assembly inh inconclusive, HPGD block 16µM
CCC1CCCCN1Cc1nc2c(c(=O)n(C)c(=O)n2C)n1CCC(C)C (configuration not stated)	ALDH1A1 inh inconclusive
CCOc1cc(/C=N/N=C2/NC(=O)C(CC(=O)O)S2)ccc1OS(=O)(=O)c1ccc(C)cc1 (configuration not stated)	none (no result: PNC assembly inh, HPGD block)
N#C/C(=C\c1cccc([N+](=O)[O-])c1)C(=O)NCC1CCCO1 (configuration not stated)	none (no result: PNC assembly inh, HPGD block)
Cc1noc(C)c1C(=O)N1CCC2(CC1)CCN(C(c1ccccc1)c1ccccc1)CC2	ALDH1A1 inh inconclusive (no result: PNC assembly inh)
Cc1ccc(C)c2[nH]c(=O)c(CN(Cc3nnnn3C3CCCCC3)CC3CCCO3)cc12 (configuration not stated)	ALDH1A1 inh 1.8µM
O=C(CSc1ccc(-c2ccc(F)cc2)nn1)N1CCOCC1	none (no result: PNC assembly inh, HPGD block)
CCOC(=O)c1cc2sccc2n1CC(=O)N1CCCc2ccccc21	none
CCOC(=O)c1ccccc1NC(=O)c1ccccc1SC	ALDH1A1 inh 14µM, PNC assembly inh -80
COc1ccc(C(=O)CCc2nc3ccccc3s2)cc1	ALDH1A1 inh inconclusive
O=C(Cn1nc(C(F)F)cc1C(F)F)NNC(=S)Nc1ccc(F)cc1	none
C/C=C/C=C/C=O	ALDH1A1 inh 25µM (no result: PNC assembly inh)
NC(=O)C1CCN(C(=O)c2ccc3c(=O)n(Cc4ccco4)c(SCC(=O)c4ccccc4)nc3c2)CC1	ALDH1A1 inh 14.1µM (no result: PNC assembly inh, HPGD block)
CC(=O)OC[C@H]1O[C@@H](CCO/N=C2/[C@H]3O[C@@H]3[C@@H](O)[C@H]3[C@H]2CCn2c(=O)n(-c4ccccc4)c(=O)n23)C=C[C@@H]1OC(C)=O	none (no result: PNC assembly inh, HPGD block)
O=C(CSc1ccc(Cl)cc1)NC(=O)NCc1ccco1	none (no result: PNC assembly inh, HPGD block)
O=[N+]([O-])c1ccc(/C([O-])=C(/C(=S)NCc2ccco2)[n+]2ccccc2)cc1	ALDH1A1 inh 7.9µM (no result: PNC assembly inh, HPGD block)
O=C1N=C(N2CCCC2C(=O)O)S/C1=C\c1ccco1 (configuration not stated)	none (no result: PNC assembly inh, HPGD block)
Clc1ccccc1C(Nc1ncccn1)Nc1ncccn1	none (no result: PNC assembly inh)
CC1=C(/C=C/C(C)=C\C=C\C(C)=C\C(=O)O)C(C)(C)CCC1	none (no result: PNC assembly inh)
O=C(c1ccco1)[C@@H]1[C@@H]2C(=O)N(c3ccccc3)C(=O)[C@@H]2C2c3ccccc3C=CN21 (some centres not stated)	ALDH1A1 inh 2.24µM, HPGD block inconclusive
Cc1ccc(NC(=O)CCC(=O)c2ccc(F)cc2)cc1Cl	none
O=C(CSc1nc2ccccc2c(=O)[nH]1)N1CCCCC1	ALDH1A1 inh inconclusive, HPGD block 16µM
CCOc1ccc(NC(=O)CC(c2ccccc2)c2ccc(F)cc2)cc1 (configuration not stated)	PNC assembly inh inconclusive
c1coc(-c2nnc3sc(-c4cccs4)nn23)c1	ALDH1A1 inh 20µM, PNC assembly inh inconclusive
Cc1cccc(C)c1Nc1c(-c2ccccn2)nc2ccccn12	none (no result: PNC assembly inh, HPGD block)
O=C(NNC(=O)C1CCCO1)c1ccc(F)cc1 (configuration not stated)	none
O=C(Cc1ccsc1)N1CCc2c([nH]c3ccccc23)C1c1ccccn1 (configuration not stated)	none (no result: PNC assembly inh, HPGD block)
CCc1cc[n+](/C(C(=S)Nc2cccc(C)c2)=C(/[O-])c2ccc(C)c([N+](=O)[O-])c2)cc1	ALDH1A1 inh inconclusive, PNC assembly inh inconclusive
CCN(CC)CC(=O)Nc1sc2c(c1C(=O)c1ccccc1OC)CCC2	none (no result: PNC assembly inh, HPGD block)
Cc1onc(-c2ccc(Cl)cc2)c1-c1ccnc(SCC(=O)Nc2ccc(C(C)C)cc2)n1	none (no result: PNC assembly inh, HPGD block)
[O-]/[N+](=C\c1ccccc1)[C@@H]1CCCC[C@@H]1/[N+]([O-])=C/c1ccccc1	none (no result: HPGD block)
CCN(CC)C(=O)NC1CCCCCCC1	none (no result: PNC assembly inh, HPGD block)
CC1CCCCC1NC(=O)c1cn(C)c2ccc(S(=O)(=O)N3CCCC3)cc2c1=O (configuration not stated)	ALDH1A1 inh 13µM
Cn1c(=O)[nH]c(=O)c2[nH]cnc21	none (no result: PNC assembly inh)
COc1ccc(NC(=O)CS(=O)CC(=O)NC2CCCc3ccccc32)cc1 (configuration not stated)	PNC assembly inh inconclusive
CN1C[C@@H]2C(c3ccc(C(F)(F)F)cc3)C3(c4ccc(C#N)cc4)CC2(C3)[C@H]1c1ccccc1 (some centres not stated)	none (no result: PNC assembly inh)
Cc1ccc(-c2nnn(CC(=O)N(Cc3ccco3)C(C(=O)NC(C)(C)C)c3cccs3)n2)o1 (configuration not stated)	ALDH1A1 inh 28µM
CC12CCC(C(=O)N(CC3CO3)C1=O)C2(C)C (configuration not stated)	none (no result: PNC assembly inh, HPGD block)
C[C@@H]1c2ccccc2CN1CC1=NCCN1	none (no result: PNC assembly inh)
NCCNS(=O)(=O)c1ccc(N)cc1	none (no result: PNC assembly inh)
O=C(O)COc1ccc(C(=O)Cc2ccc3c(c2)OCCCO3)c(O)c1	ALDH1A1 inh 22µM, HPGD block inconclusive
N#Cc1ccc(C(c2nnnn2C2CCCC2)N2CCC(Cc3ccccc3)CC2)cc1 (configuration not stated)	ALDH1A1 inh inconclusive
Cc1sc(NC(=O)CCC(=O)O)c(C(N)=O)c1-c1ccccc1	ALDH1A1 inh 13µM, PNC assembly inh inconclusive, HPGD block 14µM
CC/C=C\C/C=C\C/C=C\CCCCCCCC(=O)O	ALDH1A1 inh 10µM! (no result: PNC assembly inh)
O=C(/C(Br)=C/Nc1cc(Cl)ccc1Cl)C(F)(F)F	ALDH1A1 inh 16µM, PNC assembly inh inconclusive, HPGD block inconclusive
O=C(O)CCC(=O)Nc1ccc(C(=O)OC2CCCCC2)cc1	none
